From PubChem BioAssay (NCI)
About 83,000 compounds went through this panel and 20% of them were active in at least one assay; those are over-represented in the sample as a whole.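 Results are percent growth after 48 hours of single-concentration exposure. 100 means growth as in untreated cells, lower positive values show inhibition; negative values down to -100 show cell death.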 Unmarked numbers belong to inactive results. Calls of active or inactive are those of the source. The calls were made as follows: active = growth percent below 10; inactive = the rest.

These molecules were tested on HL-60(TB) leukemia (assay: NCI-60 one-dose screen, 48 h (100 = growth as untreated, 0 = no growth, -100 = all killed)). Conditions: 10 µM unless noted.
`COc1ccc(N=Nc2c(N)nn3c(-c4ccc(F)cc4)ccnc23)cc1` gave a growth of 95.3%. `Cc1cccc(NC(=O)CSc2nc3ccc(F)cc3c(=O)n2-c2ccc(Cl)cc2)c1C` was tested, and the growth was 96.4%. In the case of `COc1ccc(-c2cc(C(=O)N=Nc3c(O)[nH]c4ccc(F)cc34)c3ccccc3n2)cc1`, the growth is reported as 51.6%. With `CC1=C(C(=O)OCc2ccccc2)C(c2cccc3ccccc23)n2c(nc3ccccc32)N1` (centres undefined) the growth was 1.4% (active). `c1ccc(CSc2nnc(-c3ccc4nc(-c5ccccc5)[nH]c4c3)o2)cc1` showed a growth of 83.5%. In the case of `C#CCN(C)CCCOc1ccc(N(C)C(=O)c2cc(C(C)C)c(O)cc2O)cc1Cl`, the growth is reported as -40.7% (active). In the case of `CCc1ccccc1NC(=O)N/C(N)=N/c1nc2ccccc2s1`, the growth is reported as -27.2% (active). In the case of `Cc1cc2nc3c4ccccc4n(CCCN(C)C)c3nc2cc1C`, the growth is reported as -40.5% (active). `Cn1cc(-c2nnc(N)nc2-c2c[nH]c3ccccc23)c2cc(Br)cnc21` was tested, and the growth was 13.6%. Work on `COc1ccc(S(=O)(=O)Nc2ccc(-c3ccc4c(c3)NC(=O)/C4=C\c3ccc[nH]3)cc2)cc1OC` yielded a growth of 76.8%. In the case of `COc1cc2oc(-c3cccc(C(=O)Nc4ccc(Cl)cc4)c3)cc(=O)c2c(OCC(=O)N[C@@H](Cc2ccccc2)C(=O)O)c1OC`, the growth is reported as 115%. Molecule `COc1c(B(O)O)cccc1-c1nc2ccc3cn[nH]c3c2c2c1CCCC2` has a growth of 47.6%. With `COc1ccc(NC2=C(I)C(=O)C(C)=C(C)C2=O)cc1` the growth was -35.7% (active). With `C/C(=C\c1ccc(O)cc1O)c1ccc2ccc(O)cc2[o+]1` the growth was 63.2%. `COc1ccc2oc(=O)c(-c3csc(N/N=C(\C)c4cc(OC)c(OC)c(OC)c4)n3)cc2c1` gave a growth of 107%. Work on `O=C(NC(=S)N1CCN(c2ncnc3c2cnn3-c2ccccc2)CC1)c1ccc(Cl)cc1` yielded a growth of 95.5%. With `COc1ccccc1/C=C/c1cccc(NC(=S)NCCCCN(C)C)c1` the growth was -41.7% (active). For `Cc1ccc(C2=NN(c3nc(-c4cc5ccccc5oc4=O)cs3)C(c3ccc(C)cc3)C2)cc1` (centres undefined), the growth was 91%. With `CC1=C2C(=C[C@@](C)(COCOCCCl)[C@@H]2O)C(=O)[C@](C)(O)C12CC2` the growth was -31.8% (active). `O=C(Nc1cccc(C(F)(F)F)c1)c1cncc(C#Cc2cnc3ccc(N4CCOCC4)nn23)c1` was tested, and the growth was -33% (active). For `O=C(/C=C/c1cccc(OCc2ccccc2)c1)c1nc2ccccc2[nH]1`, the growth was 5.75% (active). Work on `COc1ccc(-c2ccc(/C=N/NC(=O)c3[nH]c4ccc(Br)cc4c3-c3ccccc3)s2)cc1` yielded a growth of 95.6%. `O=C(CSc1nc2ccccc2c(=O)n1-c1ccc(Cl)cc1)Nc1ccc(-c2nc3ccccc3[nH]2)cc1` was tested, and the growth was 44.4%. `CCOc1ccccc1[C@H]1C(C(=O)c2ccc(Cl)cc2)C2(N[C@@H]1c1ccccc1)C(=O)Nc1ccc(Cl)cc12` (some centres undefined) was tested, and the growth was 18.2%. `CC(C)(C)OC(=O)N1C/C(=C\c2ccc(F)cc2)C(=O)/C(=C/c2ccc(F)cc2)C1` was tested, and the growth was -6.78% (active). In the case of `CC(=O)Oc1ccccc1C(=O)[Se]C(=NC1CCCCC1)NC1CCCCC1`, the growth is reported as -17.5% (active). `NNc1ncnc2sc3c(c12)CCN(Cc1ccccc1)C3` was tested, and the growth was 18.8%. For `CN1CCN(c2ccc(C(=O)/C=C/c3ccc(C#N)cc3)cc2)CC1`, the growth was 65.1%. For `Nc1cc(-c2c[nH]c3ccc(F)cc23)nc2cc(-c3c[nH]c4ccccc34)nn12`, the growth was -0.0986% (active). For `CCCCCCCCCCCCCCCCCCCC(=O)NCCc1c[nH]c2ccc(OC(=O)CCCC(=O)OCCOOCCOOCCOOCCOOCCOOCCOOCCOOCCOOCCOOCCOOCCOOCCOC)cc12`, the growth was -29.3% (active). For `O=C(CN1C(=O)/C(=C/c2ccccc2F)SC1=S)N1CCOCC1`, the growth was 82.5%. Work on `COc1ccccc1C(=O)NNC(=O)CSc1nc2c(c(=O)[nH]1)CCCC2` yielded a growth of 100%. `CSc1ccc(NC(=O)c2ccc3nnn(/C(C#N)=C/c4ccccn4)c3c2)cc1` was tested, and the growth was 2.93% (active). Work on `CC(=O)Nc1ccc(S(=O)(=O)Nc2ccc(-c3ccc4c(c3)NC(=O)/C4=C\c3ccc[nH]3)cc2)cc1` yielded a growth of 84.2%. `CN(C)c1ccnc(CNCCSC2(c3ccc(C(F)(F)F)cc3)c3ccccc3CCc3ccccc32)c1` was tested, and the growth was -41.9% (active). `O=C(Cn1nc(-c2ccccc2)ccc1=O)N/N=C/c1ccc(N2CCOCC2)cc1` was tested, and the growth was 96.3%. For `Cc1ccc(NC(=O)N/N=C/c2c[nH]c3ccccc23)c(C)c1`, the growth was 1.73% (active). For `CC(C)(C)C(=O)C1CC(C#N)=C2C=Cc3c(ccc4ccccc34)N21` (centres undefined), the growth was 108%. `COC(=O)c1cc(C(=O)C(C)(C)C)n2c3ccccc3c3ccccc3c12` was tested, and the growth was 90.4%.
